Only some compounds are listed: those with a hit (about 0.55% of all), similar ones and a draw of the others.
TCR activator = Activators of T cell receptors: qHTS campaign; primary human leukocytes, anti-CD3, IL-2 HTRF, 48 h; Potency, µM (series often up to 9.22 µM), for inactives: at the highest dose activation of IL-2 secretion, actives largely listed as activators; 330,000 tested, under 10 active; note: % of control where 0% means no effect
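Readout: HTRF IL-2, Eu-cryptate/d2 antibody pair, 320nm excitation, 665nm emission. Stimulus: a-CD3 beads, no co-stimulation. Cells: primary human leukocytes. Exposure: 48 hr with compound.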
pAkt inh = HTS Assay for Inhibitors of Akt Phophorylation: Primary Screen. Neuro2A IGF-stimulated pAkt S473 HTRF, 20 min; stronger effect = lower value. activity change, % for hits at 50 µM. 0.32% of 360,000 active; in the data active = activity change below about -80%; inconclusive = mostly about -51% to -80%; note: % is set by controls: 0 for no effect and ±100 for the full control effect
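Neuro2A cells in DMEM with 0.5% FBS, overnight at 37 deg C, given compound at single 50 µM final, then IGF (6 nM final) for 20 min at 37 deg C. Lysed; phospho-Akt Ser473 by HTRF after 24 h, 665/615 ratio.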
RGS4 inh = Inhibitors of Regulator of G Protein Signaling (RGS) 4: qHTS; Regulator of G-protein signaling 4 (Homo sapiens), P49798; Transcreener GDP fluorescence polarization, RGS4-accelerated GTP hydrolysis; Potency, µM (top dose mostly 114 µM), for the others: at the highest dose activity change, negative = inhibition, actives largely listed as inhibitors; 0.039% of 390,000 active; note: potency is the fitted concentration of half-maximal effect; % is set by controls: 0 for no effect and ±100 for the full control effect; nearly all actives have a fitted effect of over 75% in size
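MLSMR compounds (23 nl, pin-transferred) preincubated 10 min at room temperature with a 500nM (2x) first reagent, then RGS4 at 900nM (2x) plus Transcreener GDP mix added; fluorescence polarization (620/688 nm) read before and after 90 min at 30 °C.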
GRP78 ERSR act = qHTS for Inducers of the Endoplasmic Reticulum Stress Response (ERSR) in Human Glioma: qHTS; Potency, µM, for the others: top-dose activation, hits mostly activators; 0.02% of 420,000 active; AID 602332, 2012; U87-MG GRP78 promoter luciferase reporter, 16 h; note: potency is the fitted concentration of half-maximal effect; series mostly up to about 76 µM; % of control where 0% means no effect; nearly all actives have a fitted effect of over 35% in size
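Stably transfected U87-MG glioma cells carrying a GRP78-based luciferase sensor; 16 h compound incubation. Luminescence end-point read 10 min after Bright-Glo addition at room temperature.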
LDHA inh = qHTS assay for inhibitors of human lactate dehydrogenase; purified LDHA, NADH/diaphorase-resazurin fluorescence; stronger effect = lower value; activity change, % (values are at about 110 or 230 µM); 0.15% of 480,000 active; in the data active = activity change below about -30%; inconclusive = mostly about -25% to -30%;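 note: plate controls were DMSO wells for no effect and wells without enzyme for full effect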
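Human LDH5 at 2 nM final in Tris HCl pH 7.4 with 0.06 mM NADH and 0.2 mM pyruvate, reacted 5 minutes at room temperature. Remaining NADH coupled via diaphorase/resazurin; resorufin fluorescence read at 0 and 20 minutes, normalized to enzyme-free and DMSO wells.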
TSHR antag = Antagonists of the Thyroid Stimulating Hormone Receptor: HTS campaign; Thyrotropin receptor (Homo sapiens), P16473; TSHR-expressing cells, TSH-stimulated cAMP HTRF, 2 h; stronger effect = lower value; activity change, negative = inhibition, % at 11.5 µM; 0.2% of 330,000 active;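 active = activity change below a set negative limit, meaning inhibition stronger than a set level, cut at about -70% in these data; inconclusive = activity change between two set negative limits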; note: % is set by controls: 0 for no effect and ±100 for the full control effect
Target sequence (P16473 whole entry, looked up): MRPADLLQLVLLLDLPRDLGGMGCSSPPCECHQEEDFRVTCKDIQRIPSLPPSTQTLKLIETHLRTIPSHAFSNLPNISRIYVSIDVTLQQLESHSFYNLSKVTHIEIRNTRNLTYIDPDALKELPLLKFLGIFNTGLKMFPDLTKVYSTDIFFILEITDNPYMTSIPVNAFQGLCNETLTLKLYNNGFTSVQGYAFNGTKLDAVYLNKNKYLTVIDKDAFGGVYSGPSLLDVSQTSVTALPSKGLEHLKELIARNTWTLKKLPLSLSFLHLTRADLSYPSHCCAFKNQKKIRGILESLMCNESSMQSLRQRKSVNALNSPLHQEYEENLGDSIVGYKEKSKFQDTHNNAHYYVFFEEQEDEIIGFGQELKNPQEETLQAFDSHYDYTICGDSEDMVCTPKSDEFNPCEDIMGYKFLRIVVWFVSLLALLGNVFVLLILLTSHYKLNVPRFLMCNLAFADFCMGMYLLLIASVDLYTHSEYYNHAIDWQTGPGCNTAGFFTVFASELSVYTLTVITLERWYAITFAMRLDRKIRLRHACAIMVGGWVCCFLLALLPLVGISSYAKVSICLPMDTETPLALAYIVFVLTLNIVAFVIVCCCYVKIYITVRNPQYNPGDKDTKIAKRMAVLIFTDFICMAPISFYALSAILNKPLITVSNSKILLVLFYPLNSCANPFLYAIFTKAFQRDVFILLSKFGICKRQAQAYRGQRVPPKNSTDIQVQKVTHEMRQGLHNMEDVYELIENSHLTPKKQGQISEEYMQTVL
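Read-out is FRET at 665 nm (cryptate excitation 337 nm) from a cryptate-tagged anti-cAMP antibody, competed by cell cAMP against cAMP-d2. Compounds are tested on freshly harvested TSHR cells challenged with 4nM TSH (EC80) for 2 hours at 37 deg C.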
Active calls of the source: *; i = inactive; ? = inconclusive; · = no result given; ! = a repeat was not active; [ ] = another dose, or the depositor's remark. Unless noted, calls come from the whole dose curve; as a rule, active = well fitted curve in the direction sought with a large enough effect; inconclusive = small, poorly fitted or top-dose-only effect, or another doubt; inactive = no such curve, though single readings can be large; an effect the other way counts as inactive or inconclusive.

SMILES	TCR activator	pAkt inh	RGS4 inh	GRP78 ERSR act	LDHA inh	TSHR antag
NS(=O)(=O)c1ccc(NC(=O)Cn2ncc3c2-c2ccccc2OC3)cc1	-5%	i	-6%	-2%	-34*	31
COc1cccc(C(=O)Nc2ccc3oc(-c4cccnc4)nc3c2)c1	·	·	·	·	-4	·
CC1=C/C(=N\OS(=O)(=O)c2ccccc2)C(C)=CC1=O	-2%	i	?	-18%	27	-84*
CCC1Sc2ccc(S(=O)(=O)CCC(=O)Nc3ccccc3Cl)cc2NC1=O (stereo not given)	6%	i	-2%[56.9 µM]	-3%	-2	-131*
CC(C)(C)n1nnnc1C(c1ccccn1)N1CCN(C(c2ccccc2)c2ccccc2)CC1 (stereo not given)	3%	i	13%	0%	-1	7
Cc1ccc(NC(=O)CN2C(=O)N/C(=C\c3cccn3-c3ccc(C(=O)NC#N)cc3)C2=O)cc1	·	·	·	·	-37*	·
CCCCc1nc2ccccc2c(NC(=O)CNC(C)(C)C)c1CCC	-5%	i	-9%	-3%	?	·
CCCCc1c(O)nc(SCC(=O)N2CCOCC2)n(-c2ccccc2C)c1=O	6%	-113%*	-5%	-3%	1	-2
O=C(NC1CCCCC1)C(c1ccccc1F)N(Cc1ccco1)C(=O)c1ccccn1 (stereo not given)	-1%	i	-30%	-3%	-7	5
COc1cccc(C(=O)Nc2ccc(NC(=O)C3CCCCC3)nc2)c1	8%	i	-23%	0%	-3	-103*
CCOc1ccc2nc3c(cc2c1)CN(CCOC)C(=NC)S3	-7%[46.1 µM]	-88%*	-17%	-4%	0	-2
C=CCn1c(N)c(C(=O)N2CCOCC2)sc1=S	-11%	i	7%	0%	-6	-1
Nc1nc2c(s1)C(c1ccc(F)c(F)c1)CC(=O)N2 (stereo not given)	·	·	·	·	78	·
COCC(C)NC(=O)c1cccc(Cl)c1 (stereo not given)	-3%	-114%*	3%[11.4 µM]	-7%	-6	·
COc1ccc(C2C=C(c3ccc(Br)cc3)Nc3ncnn32)cc1 (stereo not given)	·	·	·	·	-3	·
CS(=O)(=O)N(CC(=O)N1CCOCC1)c1cccc(F)c1	·	i	10%	-5%	-8	-93*
CCS(CC)=NS(=O)(=O)c1ccc(NC(C)=O)cc1	-4%	-118%*	-3%	-2%	-5	5
Cc1ccc(CON=C2CCN(c3ncc(C(F)(F)F)cc3Cl)CC2)cc1	4%	-112%*	-20%	-1%	-3	5
CN(CC(=O)NC(=O)NCc1ccccc1)C1CCCc2ccccc21 (stereo not given)	·	·	·	·	7	·
CC1=Nn2c(nnc2-c2ccco2)SC1	2%	-102%*	-40%	4%	2	-16
CC(C)Cc1nc(NCCN)c(C#N)c2c1CCCC2	·	·	·	·	1	·
N#Cc1ccccc1S(=O)(=O)N1CCN(CC(O)CN2CCOCC2)CC1 (stereo not given)	0%	i	9%	-3%	-45*	-10
Cc1ccc(S(=O)(=O)Nc2ccccc2C(=O)Nc2nc(-c3ccc(F)cc3)cs2)cc1	4%[46.1 µM]	i	3%	-4%	-3	?
C/C(CCC(C)C)=N\Nc1nc2ccccc2[nH]1	·	·	·	·	-5	·
O=C(Nc1ccon1)c1ccc(S(=O)(=O)N2CCCCCC2)cc1	1%	-116%*	-8%	-5%	-2	6
Cc1ccc(CN2C(=O)C(O)(CC(=O)c3ccc(C)cc3)c3ccccc32)cc1 (stereo not given)	·	·	?	·	5	·
Cc1cc(C)nc(NC(c2cccs2)c2c(NC(=O)c3ccco3)sc(C)c2C)n1 (stereo not given)	·	·	·	·	8	·
C/C(CCc1oc2ccc(C)cc2c1-c1ccc(C)o1)=N\O	·	·	·	·	0	·
